Source: PubChem BioAssay
Rows were chosen to be rich in hits. Some 12% of all compounds tested hit in one or more screens of this group.
Pf growth 96h – Primary qHTS for delayed death inhibitors of the malarial parasite plastid, 96 hour incubation | Potency, µM (top dose mostly 28.7 µM), for the others: at the highest dose activity change, negative = inhibition, most hits filed as inhibitors | 320,000 compounds, 6.9% hits | P. falciparum luciferase reporter growth, 96 h; also: % is scaled to controls: 0 for no effect and ±100 for the full control effect
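Delayed-death screen, second-generation endpoint: infected erythrocytes, 2% hematocrit, 0.05% parasitemia final; 96 hours at 37 C, 5% CO2; luciferase detection reagent; luminescence decrease equals reduced growth.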
SARS PLP yeast – qHTS of Yeast-based Assay for SARS-CoV PLP. 330,000 compounds, 0.19% hits. Potency, µM (doses to about 32.9 µM), for the others: top-dose activity, positive = growth rescue, actives largely listed as activators. S. cerevisiae expressing SARS-CoV PLpro, growth rescue; calls by dose curve; also: 0% is about no effect; nearly all actives have a fitted effect of over 55% in size
AmpC detergent – qHTS Inhibitors of AmpC Beta-Lactamase (assay with detergent) | P00811 | AmpC hydrolysis of nitrocefin, absorbance 480 nm, 0.01% Triton | Potency, µM (doses to about 114 µM), for inactives: at the top dose activity change, negative = inhibition, actives largely listed as inhibitors | 370,000 compounds, 0.041% hits;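 also: 0% = no-compound wells and -100% = no-enzyme wells; nearly all actives have a fitted effect of over 25% in size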
Target sequence (P00811 whole entry, looked up): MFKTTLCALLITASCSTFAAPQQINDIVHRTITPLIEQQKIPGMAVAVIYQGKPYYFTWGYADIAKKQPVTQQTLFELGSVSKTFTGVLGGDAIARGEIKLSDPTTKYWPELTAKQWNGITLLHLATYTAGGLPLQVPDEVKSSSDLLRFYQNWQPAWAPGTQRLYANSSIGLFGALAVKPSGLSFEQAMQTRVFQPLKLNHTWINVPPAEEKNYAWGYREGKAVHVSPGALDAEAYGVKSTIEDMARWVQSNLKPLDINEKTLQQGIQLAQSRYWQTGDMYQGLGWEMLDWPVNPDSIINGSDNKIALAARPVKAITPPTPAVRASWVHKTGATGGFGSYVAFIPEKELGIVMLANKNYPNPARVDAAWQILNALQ
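20 mM phosphate pH 7.0 + 0.01% (detergent screen) or 0.0001% Triton X-100; 5.3 nM AmpC reagent; cpd preinc 15 min RT; nitrocefin (800 uM stock) to start; A480 q20 s × 4 min; Activity was normalised to no-enzyme and no-compound control wells.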
Pf growth 48h – Primary qHTS for delayed death inhibitors of the malarial parasite plastid, 48 hour incubation. 310,000 compounds, 5.9% hits. Potency, µM (series often up to 28.7 µM), for inactives: at the highest dose activity change, negative = inhibition, usual class: inhibitors. P. falciparum luciferase growth in erythrocytes, 48 h; also: % is scaled to controls: 0 for no effect and ±100 for the full control effect
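Parasite viability was followed by luminescence of a genomically integrated firefly luciferase. Cultures held 0.1% parasitemia at 2% hematocrit (final), incubated under 5% CO2 at 37 C.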
Sm TGR inh – qHTS Assay for the Inhibitors of Schistosoma Mansoni Peroxiredoxins; Schistosoma mansoni thioredoxin glutathione reductase (TGR), Q962Y6; Potency, µM (titrated, usually from 114 µM), without a hit: at the highest dose activity change, negative = inhibition, most hits filed as inhibitors; purified TGR, DTNB reduction, TNB absorbance 405 nm; 360,000 compounds, 3% hits; also: % is scaled to controls: 0 for no effect and ±100 for the full control effect; nearly all actives have a fitted effect of over 60% in size
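First, TGR (20 nM dispensed) and NADPH were mixed with compound. Second, a 15 min room-temperature incubation followed. Third, further NADPH and then DTNB were added to start the reaction. Finally, TNB absorbance was monitored kinetically.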
AmpC inh no detg – qHTS Inhibitors of AmpC Beta-Lactamase (assay without detergent). Potency, µM (series often up to 57.1 µM), for the others: at the highest dose activity change, negative = inhibition, most hits filed as inhibitors. AmpC nitrocefin hydrolysis, absorbance 480 nm, 0.0001% Triton. 330,000 compounds, 0.52% hits. P00811. AID 485341, 2010;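 also: plate controls were no compound for no effect and no enzyme for full effect; nearly all actives have a fitted effect of over 20% in size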
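20 mM phosphate pH 7.0 + 0.01% (detergent screen) or 0.0001% Triton X-100; 5.3 nM AmpC reagent; cpd preinc 15 min RT; nitrocefin (800 uM stock) to start; A480 q20 s × 4 min; Activity was normalised to no-enzyme and no-compound control wells.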
An asterisk follows results filed as active; ? = inconclusive; . = no result given. Unless noted, calls follow the shape of the dose curve; as a rule, active = well fitted curve in the direction sought with a large enough effect; inconclusive = small, poorly fitted or top-dose-only effect, or another doubt; inactive = no such curve, though single readings can be large; an effect the other way counts as inactive or inconclusive. Potency is read from the fitted curve at half-maximal effect.

SMILES	Pf growth 96h	SARS PLP yeast	AmpC detergent	Pf growth 48h	Sm TGR inh	AmpC inh no detg
CCOc1ccc(OCC)c(NC(=O)Nc2ccc3c(c2)N(C)C(=O)CS3)c1	?	-5%	?	?	7%	1.1µM*
CC(C)N(C(=O)CSc1nnc(-c2cc3ccccc3cc2O)n1Cc1ccco1)C(C)C	35%	-5%	-3%	2.1µM*	?	-6%
O=C(CC1SC(=O)N(c2ccccc2)C1=O)Nc1cccc2ccccc12 (stereo unspecified)	20%	2%	-4%	0%	?	18µM*
O=C(NC1CCCCC1)c1cc(S(=O)(=O)N2CCOCC2)c(Cl)cc1Cl	?	-1%	-5%	-9%	-1%	0%
CCOC(=O)N1CCc2c(sc3ncn(Cc4ccc(F)cc4)c(=O)c23)C1	5.9µM*	1%	4%	10µM*	2%	36%
COc1ccc(CCNC(=O)c2nnn(-c3cc(C)cc(C)c3)c2N)cc1OC	3.7µM*	-3%	?	?	?	84%
O=C(Nc1ccc2c(c1)OCCO2)C1CCN(c2cnccn2)CC1	19%	-2%	3%	-9%	1%	-11%
CCOc1ccc(Oc2cc(N)cc([N+](=O)[O-])c2)cc1	?	-3%	6%	16%	9%	-39%
CCCn1c(CCC(=O)Nc2cc(Cl)c(OC)cc2OC)nc2cccnc21	.	.	13%	.	-3%	.
Cc1ccc(NC(=O)C(=O)NCC(c2ccc3c(c2)OCO3)N2CCN(C)CC2)c(C)c1 (stereo unspecified)	.	.	-6%	.	0%	.
COc1ccc(C[C@H]2CN3C(=NC[C@@H]3C(C)C)N2CCNC(=O)CCC2CCCCC2)cc1	4.7µM*	1%	8%	?	-2%	61%
CCn1cc(C(=O)O)c(=O)c2cnc(N3CCN(C(=S)Nc4ccccc4Cl)CC3)nc21	0.83µM*	0%	-3%	0.37µM*	-4%	-4%
COc1ccc(NC(=S)NNc2ccc(C(=O)O)cc2)cc1	72%	0%	-11%	50%	-24%	-23%
O=C1CC(c2ccc(Br)cc2)NC(c2ccc(Br)cc2)C1c1ccccc1 (stereo unspecified)	?	-21%	2%	-9%	-2%	-12%
O=c1c2ccccc2nc2sc(Nc3ccc(F)cc3)nn12	?	-2%	8%	?	-4%	-15%
COc1ccc(S(=O)(=O)NN(C)C(=O)c2nn(-c3ccccc3)ccc2=O)cc1	5.9µM*	0%	-3%	?	-4%	-15%
O=C(COc1ccc(Cl)cc1Br)Nc1nnc(C2CC2)s1	-16%	1%	?	-8%	-18%	-47%
CCNc1ccc(S(N)(=O)=O)cc1[N+](=O)[O-]	12µM*	14%	-14%	-12%	-11%	-40%
COc1ccc(S(=O)(=O)NCCc2sc(-c3cccnc3)nc2C)cc1	.	.	-10%	.	-26%	.
COc1cccc(-n2c(-c3ccco3)nc3nc4ccccc4nc32)c1	3.3µM*	-5%	5%	2%	0%	-6%
Cc1ccccc1-c1nc(CS(=O)CC(=O)N2CCN(c3cc(Cl)ccc3C)CC2)c(C)o1 (stereo unspecified)	.	.	15%	.	-26%	.
CC(=O)Nc1ccc(NC(=O)CC23CC4CC(CC(C4)C2)C3)cc1	?	-3%	2%	-21%	3%	-9%
CCc1ccc(CNc2ccc3c(c2)ncn3CC)cc1	-20%	-5%	-4%	11%	4.5µM*	0%
COc1cc(-c2noc(C)c2C#CCO)cc(OC)c1OC	4%	-7%	?	33%	32µM*	1%
CCOC(=O)C1CCCN(S(=O)(=O)c2ccc3c(c2)CC(C)N3C(=O)C2CC2)C1 (stereo unspecified)	10µM*	-3%	-12%	-18%	0%	33%
SMILES	Pf growth 96h	SARS PLP yeast	AmpC detergent	Pf growth 48h	Sm TGR inh	AmpC inh no detg
CCOC(=O)C1CCN(S(=O)(=O)c2ccc3c(c2)CC(C)N3C(=O)C2CCC2)CC1 (stereo unspecified)	?	-4%	-2%	-20%	-3%	79%
CCOC(=O)c1ccc(NC(=O)COc2ccc(S(=O)(=O)NC(C)CC)cc2)cc1 (stereo unspecified)	10µM*	4%	-13%	?	1%	-13%
O=C(NCc1ccco1)c1ccc(COc2cc(Cl)ccc2Cl)cc1	?	-8%	?	5.2µM*	-11%	-40%
Cc1cc(C)nc(Oc2ccc(Br)cc2)n1	28%	-4%	1%	46%	8%	-14%
CCn1c(COc2ccc(OC)cc2)nc2ccccc21	4.7µM*	4%	-5%	57%	-11%	-18%
COc1ccc(CC(=O)OCC(=O)c2ccc(S(=O)(=O)N3CCCCC3)cc2)cc1	-26%	-1%	0%	-23%	2%	-21%
Cc1c(O)c(CN2CCCCC2)cc2c1oc(=O)c1ccccc12	0.47µM*	-2%	3%	0.33µM*	-2%	-8%
N#CC1=C(N)Oc2n[nH]c(-c3ccccc3)c2C12C(=O)Nc1ccccc12 (stereo unspecified)	15%	3%	-17%	-12%	-9%	-18%
CC(C)CC1CCCCC1OC(=O)C[N+]1(C)CCCCC1 (stereo unspecified)	-24%	1%	11%	?	2%	46%
CCOC(=O)c1c(S(=O)(=O)N2CCCC(C(=O)Nc3ncccc3C)C2)c(C)n(C)c1C (stereo unspecified)	12µM*	6%	3%	5%	7%	-1%
Cc1nc(NC(=O)CCl)sc1C(=O)N(C)C	21%	0%	-1%	?	16µM*	-22%
CC1=CC(C)(C)[N+](C)=CN1c1ccccc1	8.3µM*	27%	0%	?	-17%	-17%
COc1ccccc1Oc1c(C)oc2c(CN3CCN(CCO)CC3)c(O)ccc2c1=O	-5%	4%	-7%	22%	-16%	-31%
CCN(CCn1cccn1)Cc1ccccc1OCC(O)CN1CCc2ccccc2C1 (stereo unspecified)	?	-1%	-3%	?	3%	51%
COc1ccc2cc1Oc1ccc(cc1)CC1c3c(cc(OC)c4c3Oc3cc5c(cc3O4)CCNC5C2)CCN1C (stereo unspecified)	0.33µM*	0%	-3%	0.52µM*	10%	121%
